Experiment [1] in a line: liver-stage malaria parasite load reduction – cell-based, known kinase inhibitor set, luminescence, hepatoma host viability (AID 624392).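 Further: infected cells incubated roughly two days before readout.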 As to conditions: Plasmodium liver stage in hepatoma cells, luciferase luminescence, concentration not given here; liver cell % of control: measured here: host liver cell viability; parasite % of control: stronger effect = lower value.
A short description of experiment [2]: altered dexamethasone sensitivity, NF-kB reporter, cell-based, luciferase, IL-1B stimulus (AID 624486).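 On percent of negative control (+Dex): 100% = mean signal of vehicle control wells on the plate.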 As to conditions: IL-1B + dexamethasone, luminescence; percent of negative control (+Dex): actives lie on both sides, concentration not given here; z-score: measured here: IL-1B alone, no Dex.
The target of experiment [3] is Cellular tumor antigen p53 (Homo sapiens) (UniProt P04637). As to the kind of experiment: GFP-p53 level modulators in HPV16+ cells – imaging, known kinase inhibitor set, EGFP/DsRed ratio (AID 1053116).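 Further: cells exposed to compounds for 24 h at 37 °C before reading.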 As to conditions: GFP-p53 stability, stronger effect = higher value; EGFP object count: measured here: GFP-p53 positive objects count.
Experiment [4] is described as follows: inducers of IRF3 signaling, differentiated THP-1 – cell-based, PMA-stimulated THP-1, luminescence (AID 1053176). As to conditions: PMA-differentiated THP-1, IRF3 reporter luminescence; stronger effect = higher value.

Values joined by “and” are separate entries in the source; they are usually repeats but may differ in a detail not shown here. Identical values can stand only once. Some compounds were tested as several samples or in several runs, with calls that do not always agree. Active and inactive are the calls of the source. How the calls were made is not given here.

Sequence of Cellular tumor antigen p53 (Homo sapiens) (P04637 whole entry, looked up): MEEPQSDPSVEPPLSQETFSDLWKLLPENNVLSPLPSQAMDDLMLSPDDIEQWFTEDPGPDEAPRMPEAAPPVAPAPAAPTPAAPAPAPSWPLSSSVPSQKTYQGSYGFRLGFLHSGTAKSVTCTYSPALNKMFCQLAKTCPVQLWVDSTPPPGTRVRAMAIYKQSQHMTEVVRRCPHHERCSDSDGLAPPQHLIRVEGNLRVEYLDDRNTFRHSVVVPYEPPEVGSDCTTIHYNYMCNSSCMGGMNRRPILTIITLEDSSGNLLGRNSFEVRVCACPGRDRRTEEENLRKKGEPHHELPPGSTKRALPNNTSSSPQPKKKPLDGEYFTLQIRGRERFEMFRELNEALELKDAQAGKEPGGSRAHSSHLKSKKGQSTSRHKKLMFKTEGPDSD

On to `Cn1cc(C2=C(c3cn(CCCCCN)c4ccccc34)C(=O)NC2=O)c2ccccc21`, for which, in experiment [1], the liver cell % of control came out at 105% and the parasite % of control was 35.6% (inactive). Also, in experiment [2], the percent of negative control (+Dex) was 99.5% (inactive) and the z-score turned out to be 0.77. Also, in experiment [3], the EGFP object count is 13.5 and the EGFP/DsRed ratio is 0.639 (inactive). In addition, the fraction signal in experiment [4] is 0.0035 (inactive).

Take `OCCn1c(-c2ccncc2)c(-c2ccc(F)cc2)c2ncccc21`: in experiment [1], the liver cell % of control came out at 114% and the parasite % of control is 46% (inactive). Also, in experiment [2], the percent of negative control (+Dex) was 99.5% (inactive) and the z-score was determined as 0.305. For the same molecule, in experiment [3], the EGFP object count is 5.5 and the EGFP/DsRed ratio is 0.119 (inactive). Also, in experiment [4], the fraction signal was -0.0135 (inactive).

Take `CC(=O)NC(Cc1ccc(OP(=O)(O)O)cc1)C(=O)NC1CCC(=O)N2CCCC(C(=O)NCc3cccc4ccccc34)N2C1=O` (stereo not given): in experiment [1], the liver cell % of control amounted to 98.5% and the parasite % of control is 45.1% (inactive). In experiment [2], the percent of negative control (+Dex) was 100% (inactive) and the z-score is -0.165. Moreover, in experiment [3], the EGFP object count came out at 8 and the EGFP/DsRed ratio is 0.214 (inactive). Besides, the fraction signal in experiment [4] is -0.0075 (inactive).

For `Cn1cc(C2=C(c3cn(CCCN=C(N)N)c4ccccc34)C(=O)NC2=O)c2ccccc21`, in experiment [1], the liver cell % of control was determined as 110% and the parasite % of control was 44.7% (inactive). For the same molecule, in experiment [2], the percent of negative control (+Dex) was 101% (inactive) and the z-score was found to be 0.295. In addition, in experiment [3], the EGFP object count stood at 7.5 and the EGFP/DsRed ratio was 0.202 (inactive). For the same molecule, the fraction signal in experiment [4] is -0.005 (inactive).

As for `CC(C)(O)Cn1c(=O)c(Oc2ccc(F)cc2F)cc2cnc(NC3CCOCC3)nc21`, in experiment [1], the liver cell % of control stood at 105% and the parasite % of control is 58.9% (inactive). In experiment [2], the percent of negative control (+Dex) was 86% (inactive) and the z-score was -0.37. In experiment [3], the EGFP object count came to 4 and the EGFP/DsRed ratio was 0.0773 (inactive). Besides, the fraction signal in experiment [4] is -0.0135 (inactive).

For `Cn1c(=O)c(Oc2ccc(F)cc2F)cc2cnc(NC(C)(C)CO)nc21`, in experiment [1], the liver cell % of control was 114% and the parasite % of control is 73.2% (inactive). For the same molecule, in experiment [2], the percent of negative control (+Dex) is 106% (inactive) and the z-score stood at 1.07. Besides, in experiment [3], the EGFP object count is 3 and the EGFP/DsRed ratio is 0.148 (inactive). Further, the fraction signal in experiment [4] was 0.023 (inactive).

For the molecule `CC(c1ccccc1)C(C(=O)Nc1ccc(I)cc1F)N1C(=O)NC(c2ccc(OCC(O)CO)cc2)C1=O` (stereo not given), in experiment [1], the liver cell % of control was 85.7% and the parasite % of control was 72.5% (inactive). In experiment [2], the percent of negative control (+Dex) is 55% (active) and the z-score is -3.5. Further, in experiment [3], the EGFP object count was 5 and the EGFP/DsRed ratio was 0.306 (inactive). The fraction signal in experiment [4] is 0.0035 (inactive).

Take `Nc1c(C(=O)c2cccc(OCC(O)CO)c2)cnn1-c1ccc(F)cc1` (stereo not given): in experiment [1], the liver cell % of control turned out to be 125% and the parasite % of control is 58.2% (inactive). Moreover, in experiment [2], the percent of negative control (+Dex) was 110% (inactive) and the z-score came out at 1.27. In experiment [3], the EGFP object count was 1.5 and the EGFP/DsRed ratio was 0.00398 (inactive). Also, the fraction signal in experiment [4] is -0.0115 (inactive).

Take `Nc1c(C(=O)c2cccc(CCC3(O)CCCC3)c2)cnn1-c1ccc(F)cc1`: in experiment [1], the liver cell % of control was 112% and the parasite % of control is 81% (inactive). Further, in experiment [2], the percent of negative control (+Dex) was 105% (inactive) and the z-score was -0.24. In addition, in experiment [3], the EGFP object count was found to be 2.5 and the EGFP/DsRed ratio is 0.0989 (inactive). Further, the fraction signal in experiment [4] was -0.0005 (inactive).

With `Cn1c(=O)c(Oc2ccc(F)cc2)cc2cnc(NC3CCOCC3)nc21`, in experiment [1], the liver cell % of control stood at 106% and the parasite % of control is 64.1% (inactive). In experiment [2], the percent of negative control (+Dex) was 104% (inactive) and the z-score is 0.86. In addition, in experiment [3], the EGFP object count was 3.5 and the EGFP/DsRed ratio was 0.251 (inactive). Further, the fraction signal in experiment [4] is -0.0055 (inactive).

Regarding `Cn1cc(C2=C(c3cccc([N+](=O)[O-])c3)C(=O)NC2=O)c2ccccc21`, in experiment [1], the liver cell % of control turned out to be 86.9% and the parasite % of control is 3.57% (inactive). Further, in experiment [2], the percent of negative control (+Dex) is 106% (inactive) and the z-score was -2.63. Further, in experiment [3], the EGFP object count amounted to 14 and the EGFP/DsRed ratio was 0.255 (inactive). Moreover, the fraction signal in experiment [4] is 0.0015 (inactive).

Regarding `Cn1cc(C2=C(c3c(S(C)=O)n(C)c4ccccc34)C(=O)NC2=O)c2ccccc21` (stereo not given), in experiment [1], the liver cell % of control came out at 123% and the parasite % of control was 78.6% (inactive). In experiment [2], the percent of negative control (+Dex) was 97.5% (inactive) and the z-score came to 0.295. Moreover, in experiment [3], the EGFP object count stood at 5 and the EGFP/DsRed ratio was 0.591 (inactive). In experiment [4], the fraction signal was -0.003 (inactive).

On to `Cn1cc(C2=C(n3ccc4ccccc43)C(=O)NC2=O)c2ccccc21`, for which, in experiment [1], the liver cell % of control was found to be 130% and the parasite % of control was 37.7% (inactive). Moreover, in experiment [2], the percent of negative control (+Dex) was 95.5% (inactive) and the z-score worked out at 0.125. Further, in experiment [3], the EGFP object count stood at 4 and the EGFP/DsRed ratio is 0.178 (inactive). The fraction signal in experiment [4] was -0.0025 (inactive).

As to `Fc1ccc(-c2c(-c3ccncc3)[nH]c3nccnc23)cc1`, in experiment [1], the liver cell % of control is 183% and the parasite % of control is 30.2% (inactive). For the same molecule, in experiment [2], the percent of negative control (+Dex) was 110% (inactive) and the z-score is -0.915. For the same molecule, in experiment [3], the EGFP object count was determined as 4 and the EGFP/DsRed ratio was 0.101 (inactive). For the same molecule, the fraction signal in experiment [4] is -0.02 (inactive).

Regarding `Cn1cc(C2=C(Nc3ccccc3)C(=O)NC2=O)c2ccccc21`, in experiment [1], the liver cell % of control amounted to 106% and the parasite % of control is 67.5% (inactive). In experiment [2], the percent of negative control (+Dex) is 106% (inactive) and the z-score came out at 0.495. In addition, in experiment [3], the EGFP object count turned out to be 7 and the EGFP/DsRed ratio was 0.118 (inactive). Moreover, the fraction signal in experiment [4] was -0.007 (inactive).

`Cn1cc(C2=C(c3cccc(OCC(O)CO)c3)C(=O)NC2=O)c2ccccc21` (stereo not given): in experiment [1], the liver cell % of control is 160% and 129%; the parasite % of control is 22.3% (inactive) and 22.7% (inactive). Also, in experiment [2], the percent of negative control (+Dex) was 136% (active) and 100% (inactive); the z-score is -1.71 and 0.045. Moreover, in experiment [3], the EGFP object count is 7 and 9.5; the EGFP/DsRed ratio is 0.14 (inactive) and 0.372 (inactive). Also, the fraction signal in experiment [4] was 0.0035 (inactive) and -0.0025 (inactive).

As for `CC(Cn1ncnn1)Nc1ncc2cc(Oc3ccc(F)cc3F)c(=O)n(C)c2n1` (stereo not given), in experiment [1], the liver cell % of control stood at 111% and the parasite % of control was 71.1% (inactive). In experiment [2], the percent of negative control (+Dex) was 101% (inactive) and the z-score stood at 0.455. In experiment [3], the EGFP object count was found to be 1.5 and the EGFP/DsRed ratio is 0.0437 (inactive). Besides, the fraction signal in experiment [4] is -0.003 (inactive).

On to `CCCCCNC(=O)C1CCCN2C(=O)CCC(NC(=O)C(Cc3ccc(OP(=O)(O)O)cc3)NC(C)=O)C(=O)N12` (stereo not given), for which, in experiment [1], the liver cell % of control amounted to 106% and the parasite % of control is 50.1% (inactive). Besides, in experiment [2], the percent of negative control (+Dex) is 99% (inactive) and the z-score turned out to be 0.695. Besides, in experiment [3], the EGFP object count came to 3.5 and the EGFP/DsRed ratio was 0.227 (inactive). Further, the fraction signal in experiment [4] was -0.007 (inactive).

As to `O=[N+]([O-])c1ccc2c(c1)C(c1ccccc1Cl)=Nc1c(n[nH]c1-c1cccnc1)N2`, in experiment [1], the liver cell % of control was determined as 237% and the parasite % of control was 4.98% (inactive). For the same molecule, in experiment [2], the percent of negative control (+Dex) is 102% (inactive) and the z-score is -0.45. For the same molecule, in experiment [3], the EGFP object count came to 8 and the EGFP/DsRed ratio is 0.194 (inactive). Moreover, the fraction signal in experiment [4] is 0.01 (inactive).

Take `COc1ccc(C2=C(c3cn(C)c4ccccc34)C(=O)NC2=O)cc1OC`: in experiment [1], the liver cell % of control was 215% and the parasite % of control was 12.7% (inactive). In experiment [2], the percent of negative control (+Dex) is 100% (inactive) and the z-score is -0.425. Besides, in experiment [3], the EGFP object count was 13 and the EGFP/DsRed ratio is 0.28 (inactive). Further, the fraction signal in experiment [4] was -0.003 (inactive).

(Values after PubChem BioAssay.)
